From PubChem BioAssay AID2685 (National Center for Advancing Translational Sciences (NCATS), 2010) come the findings set out here.

Screen size: about 320,000 compounds; about 2,100 (0.66%) were called active. Inconclusive results (about 53%) are left out. The call rests on the fitted dose curve; in most records, active means well fitted inhibition curve with a large enough effect in the signal ratio, with a control signal flat (not every such curve was filed as active); inconclusive means small, poorly fitted or top-dose-only effect, or effect the other way, or a change in a side signal; inactive means flat fitted curve, though single readings scatter; the % refers to the signal ratio. What follows is part of a selection rich in actives, with near analogues and random picks from the rest.
Potency means the concentration at half of the fitted maximal effect.

The nature of this experiment: qHTS Assay for Lipid Storage Modulators in Drosophila S3 Cells.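 On cell number change: cells counted by Cell Tracker Red CMTPX staining in the red channel.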 On lipid storage change, negative = inhibition: on the % scale 0 is the no-effect control and ±100 the full control effect. To be noted: BODIPY lipid droplet fluorescence, 18-24 h, cells fed with added oleic acid; cell number change: measured here: cell count max response; series mostly up to 46.1 µM; lipid storage change, negative = inhibition: at the top concentration. Put shortly: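 Drosophila S3 cells loaded with oleic acid (400 uM, as added) and compounds at several concentrations; lipid droplets imaged by 488-nm laser-scanning cytometry, 500–530 nm intensity and object ratio to cell channel. Percent activity normalized to 20 uM Triacsin C.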
Background: qHTS replaces the single test concentration by a dilution series.
As for `CCOC(=O)[C@@H]1[C@H]2COc3ccccc3[C@H]2N2C(=O)N(c3ccc(Cl)cc3)C(=O)[C@]12C`, the “lipid storage change, negative = inhibition” value is 17.4% (inactive) and the cell number change is 10.8%.
For `CC(C)CCNC(=O)CN(Cc1ccco1)C(=O)c1snc(C(N)=O)c1N`, the “lipid storage change, negative = inhibition” value is 7.91% (inactive) and the cell number change came to 8.95%.
Consider `O=C(c1c[nH]c(C(=O)C(Cl)(Cl)Cl)c1)c1ccccc1Br`, for which the “lipid storage change, negative = inhibition” value was -13.6% (inactive) and the cell number change was 7.04%.
On to `O=C(CCN1CCCC1=O)NC1CCCc2c1cnn2-c1ccccc1F` (centres undefined), for which the “lipid storage change, negative = inhibition” value was -1.27% (inactive) and the cell number change was 11%.
The corresponding values for `CCC(C)(C)NC(=O)CN(Cc1cccs1)C(=O)C(=O)Nc1ccc2c(c1)OCCO2` are -17.7% (inactive) and 3.41%.
Regarding `COc1ccc(N(CC(=O)NCc2ccccc2OC)S(=O)(=O)c2c(C)nn(C)c2C)cc1`, the lipid storage change, negative = inhibition was 22.2% [at 9.22 µM] (inactive).
On to `CCOC(=O)c1ccc(NC(=O)c2nc[nH]c2C(=O)N[C@@H](Cc2ccccc2)C(=O)OC(C)(C)C)cc1`, for which the Potency is 18.4 µM (active) and the cell number change is -20.1%.
Take `O=C(COc1ccc2c(c1)oc(=O)c1ccccc12)NCCCN1CCOCC1`: the “lipid storage change, negative = inhibition” value was 19.8% (inactive) and the cell number change was 13.8%.
The corresponding values for `O=C(O)c1cccc(Nc2c([N+](=O)[O-])c(=O)oc3ccccc23)c1` are 8.97% (inactive) and 3.37%.
Take `CC(C)(CNC(=O)c1cc([N+](=O)[O-])ccc1N1CCC(Cc2ccccc2)CC1)N1CCOCC1`: the Potency is 20.6 µM (active) and the cell number change was 7.52%.
In the case of `O=C(Cn1c(-c2ccccc2)c[n+]2ccsc12)c1ccc(Br)cc1`, the “lipid storage change, negative = inhibition” value was 21.2% (inactive).
On to `COc1ccc2nc(NC(=O)CCN3C(=S)NC(C)(C)CC3C)sc2c1` (centres undefined), for which the “lipid storage change, negative = inhibition” value was 1.37% (inactive).
Consider `Cc1ccc(NC2CCCN(C(=O)c3ccoc3)C2)cc1C` (centres undefined), for which the “lipid storage change, negative = inhibition” value was -3.71% (inactive) and the cell number change was determined as -11.9%.
As to `NC(=O)N/N=C/C=C/c1ccccc1`, the “lipid storage change, negative = inhibition” value is -3.42% (inactive) and the cell number change amounted to -8.08%.
For `CCOc1ccccc1NS(=O)(=O)c1ccc2c(c1)n(C)c(=O)c(=O)n2C`, in that order: 0.5% (inactive) and -6.25%.
The corresponding values for `COc1ccc(/C=C(/C#N)C(=O)NC2CCCCC2)cc1Br` are 8.79% (inactive) and -11.6%.
The corresponding values for `CCCCn1c(=O)[nH]c(=O)c2c1nc(-c1cc(Br)c(OCC)c(OC)c1)n2C` are -29.7% (inactive) and 15%.
For the molecule `COc1ccc(-c2nnc3ccc(SCC(=O)Nc4cc(C)on4)nn23)cc1`, the “lipid storage change, negative = inhibition” value was 0.462% (inactive) and the cell number change was 8.27%.
With `COc1ccc(CCNC(=O)COc2ccc(S(=O)(=O)NC3CCCCC3)cc2Cl)cc1OC`, the Potency was 8.2 µM (active) and the cell number change was -27.7%.
As for `COc1cc(C(=O)Nc2ccccc2N2CCOCC2)ccc1OCC(=O)N1CCOCC1`, the “lipid storage change, negative = inhibition” value was -20.4% (inactive).
In the case of `CC(C)(C)NC(=O)NC(=O)COC(=O)Cn1c(C(F)(F)F)nc2ccccc21`, the Potency is 5.17 µM (active) and the cell number change was -8.07%.
Consider `CCOc1ccc(S(=O)(=O)Nc2nc3ccccc3nc2-n2ccc(=NC(=O)c3ccccc3C)cc2)cc1`, for which the outcome was inactive and the cell number change was -0.599%.
Regarding `CCCCc1ccc(NC(=S)NCCO)cc1`, the “lipid storage change, negative = inhibition” value is -23% (inactive).
As to `C/C(=N\O)C1CC(CC(=O)O)C1(C)C` (centres undefined), the Potency is 2.06 µM (active) and the cell number change turned out to be 4.13%.
The corresponding values for `CCC(C)[C@H](NC(=O)NCc1ccccc1Cl)C(=O)O` (some centres undefined) are 29.1 µM (active) and -0.143%.
As for `COc1ccc(C(=O)Nc2ccc(NC(=O)c3cccs3)cn2)cc1`, the Potency was 10.3 µM (active) and the cell number change is 12.4%.
`Cc1c(C)c(C)c(S(=O)(=O)NCCC(=O)N2CCN(Cc3ccc(C#N)cc3)CC2)c(C)c1C`: the “lipid storage change, negative = inhibition” value is -6.69% (inactive) and the cell number change was determined as 10.7%.
For `CCOC(=O)C1=NN(c2cccc(Cl)c2)C2=NC(C)=C(C(=O)OC)C(c3cccs3)N12` (centres undefined), in that order: -3.04% (inactive) and -18.3%.
For `COc1ccc(CC2(CO)CCN(C(C)Cc3ccc(Cl)cc3)CC2)cc1` (centres undefined), in that order: -5.1% (inactive) and -1.88%.
Turning to `O=C1CCC(C(=O)NCc2ccccc2)N1` (centres undefined), the “lipid storage change, negative = inhibition” value was -8.49% (inactive) and the cell number change was 7.41%.
The corresponding values for `Cc1c(N=Cc2ccco2)c(=O)n(-c2ccccc2)n1C` are -7.2% (inactive) and 8.07%.
As for `COc1ccc(/C(O)=C2/C(=O)C(=O)N(CCCN(C)C)C2c2ccccc2)cc1Cl` (centres undefined), the Potency was 13 µM (active) and the cell number change came out at 2.04%.
Consider `COC1=C/C(=C/c2c(N)n3nc(CC(=O)N4CCCCC4)sc3nc2=O)C=CC1=O`, for which the Potency was 14.6 µM (active) and the cell number change came out at -9.68%.
As for `O=c1cc2c(n[nH]1)-c1ccccc1CC2`, the molecule was called inactive and the cell number change came out at 1.15%.
With `N=c1c(S(=O)(=O)c2ccc(Cl)cc2)cc2c(=O)n3ccccc3nc2n1C1CCCC1`, the Potency was 13 µM (active).
For the molecule `CC(C)N(C(=O)Cn1c(-c2ccccc2Cl)nc2ccccc21)c1ccccc1`, the “lipid storage change, negative = inhibition” value was -6.38% (inactive) and the cell number change came out at -7.06%.
The corresponding values for `CC(C)(C)C(=O)COC(=O)c1ccc(O)cc1` are 8.5% (inactive) and 15.5%.
For `CC1(C)C2CCC(C2)C1(C)NC(=O)C[N+](C)(C)C` (centres undefined), in that order: -8.8% (inactive) and 7.74%.
The corresponding values for `CCCCc1ccc(NC(=O)CSc2nc(=O)n(CCCN3CCOCC3)c3c2CCC3)cc1` are -5.03% (inactive) and 12.5%.
On to `O=C(CSc1nc(-c2ccc(F)cc2)cs1)NCCN1C(=O)CSC1=O`, for which the “lipid storage change, negative = inhibition” value was -7.68% (inactive).
On to `COc1cc(/C=C/C(=O)OCC(=O)N2CCC(C)CC2)ccc1O`, for which the “lipid storage change, negative = inhibition” value was 20% (inactive) and the cell number change worked out at 24.6%.
For the molecule `Cc1ccc(/C=C/C(=O)Nc2sc(C)c(C)c2C(=O)OC(C)C)o1`, the “lipid storage change, negative = inhibition” value was -0.0019% (inactive) and the cell number change came out at 0.157%.
For `Cc1ccc(C)c(OCc2nnc(SCC(=O)NCc3ccc4c(c3)OCO4)o2)c1`, in that order: 5.42% (inactive) and 17.4%.
For `CC(C)N(C(=O)CSc1nnc(NC(=O)c2cccs2)s1)C(C)C`, in that order: -9.8% (inactive) and -20.6%.
For `Cn1c(N)c(C(=O)COC(=O)c2ccc(Cl)c(S(=O)(=O)N3CCCC3)c2)c(=O)n(C)c1=O`, the “lipid storage change, negative = inhibition” value was -8.77% (inactive) and the cell number change was 1.25%.
For `COc1ccc(-n2nc3c(c2NC(=O)CBr)CSC3)cc1`, in that order: -5.01% (inactive) and 13.3%.
For `COc1ccc([C@@H]2[C@@H]3C(=O)N(C(C)(C)C)C(=O)[C@@H]3[C@]3(Cc4ccc(Cl)cc4)C(=O)N(c4ccc(OC)cc4)C(=O)N23)cc1`, in that order: 11.9% (inactive) and 16%.
Consider `CNc1cccc2c1C(=O)c1ccccc1C2=O`, for which the Potency is 11.6 µM (active) and the cell number change is -6.63%.
With `Cc1ccc(C(C)(C)C)cc1S(=O)(=O)N1CCC(C(=O)N2CCN(c3ccc(O)cc3)CC2)CC1`, the Potency is 3.66 µM (active) and the cell number change was -13.6%.
On to `CCCCOC(=O)c1ccc(NC(=O)C(CCS(C)(=O)=O)NC(C)=O)cc1` (centres undefined), for which the “lipid storage change, negative = inhibition” value is -3.02% (inactive) and the cell number change turned out to be 13%.
For `O=C(NCCCn1ccnc1)c1cc2cc([N+](=O)[O-])ccc2oc1=O`, in that order: 19.8% (inactive) and 15.7%.
The corresponding values for `Cc1ccccc1CNC(=O)CCC(=O)N1CCOc2ccc(Cl)cc21` are 6.67% (inactive) and 5.19%.
With `O=C(O)c1cccc(Oc2ccccc2[N+](=O)[O-])c1`, the “lipid storage change, negative = inhibition” value is 9.92% (inactive) and the cell number change was -2.25%.
The corresponding values for `COc1ccc(CN(CC(=O)NC2CCCC2)C(=O)CCC(=O)Nc2cc(C)on2)cc1` are 6.13% (inactive) and 2.01%.
For the molecule `O=C(COC(=O)c1ccccn1)Nc1cccc(Cl)c1`, the molecule was called inactive and the cell number change is -4.94%.
Consider `CC(C)CN(C(=O)CCC(=O)OCC(=O)N(C)c1ccccc1)c1c(N)n(CC(C)C)c(=O)[nH]c1=O`, for which the “lipid storage change, negative = inhibition” value was 16.2% (inactive).
Turning to `Cc1cc2nc(NC3=NCN(CCN4CCOCC4)CN3)nc(C)c2cc1C`, the “lipid storage change, negative = inhibition” value was 9.9% (inactive) and the cell number change was -6.7%.
The corresponding values for `O=C(c1ccccc1)N1CCn2c1nc1ccccc12` are -6.04% (inactive) and 7.4%.
For `CN(C)c1c2ccccc2nc2c(F)c(F)c(F)c(F)c12`, in that order: 0.999% (inactive) and -0.117%.
With `Cc1ccc(-n2ncc3c(SCc4ccccc4)ncnc32)cc1`, the outcome was inactive and the cell number change was 8.14%.
For `CCOc1cc(/C=C/c2cccc[n+]2C)ccc1OCC(=O)Nc1ccc(C)cc1`, in that order: “inactive” and 2.56%.
